HepG2 tox – kills HepG2 cells in TGF-b inhibitor counter-screen; HepG2 CAGA-GFP viability, ATP luminescence, 18 h; Potency, µM (highest dose often 46.1 µM), for the others: at the highest dose activity change, negative = cytotoxicity, most hits filed as cytotoxic; 0.76% of 410,000 active
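HepG2 CAGA-GFP cells (1000/well, DMEM with 1% FBS) received compound, then TGF-beta at 500 pg/mL final, and were incubated 18 hours at 37 degrees C. Viability was read by CellTiter-Glo luminescence. Media-only wells were set as complete cell-killing and DMSO as no toxicity.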
S2 tox – viability counter-screen for ATXN expression inhibitors; S2 cells (HEK-293 line with an ATXN2-luciferase reporter) viability, CellTiter-Fluor protease fluorescence, 24 h; Potency, µM (doses to about 56.7 µM), usual class: cytotoxic; 0.49% of 400,000 active; AID 651635; further: nearly all actives have a fitted effect of over 40% in size
GLP1R inv ag – acts as inverse agonist at human GLP-1 receptor; P43220; HEK293 GLP-1R CRE-luciferase, luminescence, 24 h; GLP-1R form is constitutively active; Potency, µM (titrated, usually from 38.3 µM), for inactives: at the top dose activity change, negative = inhibition, usual class: inhibitors; 1.6% of 410,000 active; further: on the % scale 0 is the no-effect control and ±100 the full control effect; nearly all actives have a fitted effect of over 55% in size
Target sequence (P43220 whole entry, looked up): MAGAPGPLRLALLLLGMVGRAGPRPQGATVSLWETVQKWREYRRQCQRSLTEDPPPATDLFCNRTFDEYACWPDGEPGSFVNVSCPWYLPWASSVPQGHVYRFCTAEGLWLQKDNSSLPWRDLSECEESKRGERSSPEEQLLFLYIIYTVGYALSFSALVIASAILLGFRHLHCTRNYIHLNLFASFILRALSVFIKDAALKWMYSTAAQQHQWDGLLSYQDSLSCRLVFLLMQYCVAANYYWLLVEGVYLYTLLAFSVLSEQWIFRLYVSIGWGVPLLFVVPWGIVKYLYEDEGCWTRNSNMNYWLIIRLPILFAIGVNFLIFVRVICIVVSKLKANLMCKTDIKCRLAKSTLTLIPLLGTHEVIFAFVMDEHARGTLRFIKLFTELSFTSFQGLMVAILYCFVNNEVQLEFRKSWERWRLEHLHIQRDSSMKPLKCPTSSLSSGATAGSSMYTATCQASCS
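Luminescence readout: a drop in cAMP-driven luciferase signal flags inverse agonism at a constitutively active GLP-1R stably expressed in HEK293. Compound exposure lasted 24 hr at 37 deg C, 5% CO2.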
GLP1R ag – GLP-1 receptor (human) agonism. HEK293 GLP-1R CRE-luciferase, luminescence, 4-6 h; cells express a hypersensitive GLP-1R form. AID 624172. P43220. 0.007% of 380,000 active. Potency, µM (titrated, usually from 45.6 µM), for inactives: at the top dose activation, usual class: activators; further: % of control where 0% means no effect
TGFb SMAD3 inh – inhibitors of TGF-b signaling. AID 588855. Potency, µM (series often up to 46.1 µM), inactives show top-dose activity, negative = inhibition, hits mostly inhibitors. HepG2 CAGA-GFP TGF-b/SMAD3 reporter, GFP fluorescence, 18 h; TGF-beta stimulated, 500 pg/mL final. 1.2% of 410,000 active; further: on the % scale 0 is the no-effect control and ±100 the full control effect; nearly all actives have a fitted effect of over 65% in size
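First, reporter cells (HEPG2 CAGA-GFP) rested 2 h at 37 degrees C. Next, compounds were pinned in and TGF-beta added to 500 pg/mL final. After 18 h, GFP was imaged per cell and summed per well.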
ATXN2 expr inh – ATXN2 expression inhibition. HEK-293 ATXN2-luciferase reporter, luminescence, 24 h. AID 1745845. 0.72% of 360,000 active. Potency, µM (doses to about 57 µM), for the others: top-dose activity change, negative = inhibition, hits mostly inhibitors; further: on the % scale 0 is the no-effect control and ±100 the full control effect; nearly all actives have a fitted effect of over 55% in size
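qHTS (up to 57 uM final) was run with 24 h compound exposure of reporter cells at 37 °C. Each well was multiplexed: SteadyGlo luminescence measured ATXN2-luciferase expression after a fluorogenic Gly-Phe-AFC viability readout (25 uM final).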
* hit, by the source's call; i = inactive; ? = inconclusive; / = no result shown; [ ] = another dose, or the depositor's remark. Compounds with a hit are over-represented: about 3.7% of the library has one in this group of screens. The call rests on the fitted dose curve; in most records, active means well fitted curve in the direction sought with a large enough effect; inconclusive means small, poorly fitted or top-dose-only effect, or another doubt; inactive means no such curve, though single readings can be large; an effect the other way counts as inactive or inconclusive. Potency means the concentration at half of the fitted maximal effect.

SMILES	HepG2 tox	S2 tox	GLP1R inv ag	GLP1R ag	TGFb SMAD3 inh	ATXN2 expr inh
CCOC(=O)C1CCCN(C(=O)c2cc(-c3ccc(F)cc3)nc3ccccc23)C1 (stereo not given)	-14%	i	7.9µM*	22%	-20%	16%
Cc1ccc(Cl)cc1N1CCN(CC(=O)NC2CCCc3ccccc32)CC1 (stereo not given)	-50%	i	?	1%	?	-13%
COc1ccc(N2CCN(CC(=O)Nc3ccc(SC(F)F)cc3)CC2)cc1	-14%	i	10µM*	-6%	-20%	/
Cc1oc2ccc(O)c(CN3CCOCC3)c2c1C(=O)Nc1ccc(C(C)C)cc1	-26%	?	?	/	?	-14%
CCOC(=O)c1c(-c2ccccc2)csc1NC(=O)CSc1ccccc1	9%	i	?	14%	8%	0%
O=C1[C@H]2[C@@H](c3ccc(Cl)cc3)N3C(=O)N(c4cccc(F)c4)C(=O)[C@@]3(Cc3ccc(Cl)cc3)[C@H]2C(=O)N1C1CCCCC1	-15%	i	15%	-6%	-2%	-1%
CC(=O)c1c(C)nn(CC(=O)NC2CCCN(Cc3ccc(CC(C)C)cc3)C2)c1C (stereo not given)	-19%	i	11µM*	4%	?	-26%
CC1(C(=O)Nc2ccc(Cl)c(Cl)c2)CCN1C(=O)CC1CCCC1 (stereo not given)	-17%	i	14µM*	5%	-18%	-19%
Cc1ccccc1C(=O)NNC(=S)Nc1cccc(C(F)(F)F)c1	10µM*	i	?	0%	?	?
CCNC(=O)C1(C)CCCN(Cc2ccc(Oc3ccccc3)cc2)C1 (stereo not given)	-38%	i	10µM*	1%	-5%	-9%
O=C1OCCC1Sc1nnc(-c2ccc(Cl)cc2Cl)o1 (stereo not given)	-34%	i	?	-2%	?	6.3µM*
CN[C@@H]1[C@@H](O)[C@@H](O[C@@H]2[C@@H](O)[C@H](O[C@H]3O[C@H](CN)[C@@H](O)[C@H](O)[C@@H]3O)[C@@H](N)C[C@@H]2NC(=O)[C@@H](O)CN)OC[C@]1(C)O	/	/	/	/	/	5%
Cc1ccc(CNC(=O)c2c[nH]c3ccc(S(=O)(=O)Nc4ccc(C(C)C)cc4)cc3c2=O)cc1	11µM*	/	?	/	?	/
OC[C@@H]1CN(Cc2ccc(-c3ccccc3)cc2)C[C@H](n2cnc3c(NC4CCC4)ncnc32)O1	-19%	18µM*	?	-4%	?	?
O=C(NCC(c1ccco1)N1CCc2ccccc21)C(=O)Nc1ccccc1F (stereo not given)	-17%	i	?	-15%	?	-12%
CCC1CN(CCC(=O)NC2CCOC(C)(C)C2)Cc2cc(OC)ccc2O1 (stereo not given)	/	i	/	/	/	/
CCN(CC)S(=O)(=O)c1ccc2c(c1)N(CC(=O)Nc1c(C)cccc1C)C(=O)C1CCCN21 (stereo not given)	-20%	/	7%	/	/	/
CCC(Oc1ccccc1)C(=O)Nc1cc(-c2ccccc2F)nn1-c1ccccc1 (stereo not given)	-33%	i	?	/	?	-17%
C=CCN1C(=O)C(CC(C)C)NC1=S (stereo not given)	/	/	/	9%	/	/
CCOc1ccccc1OCC1CNCCO1 (stereo not given)	/	i	/	/	/	3%
C(=Nc1ccc2ccccc2n1)c1ccccn1	5%	/	/	/	4%	/
CCC(=O)C1=C(c2ccc(Cl)cc2)N(C(=O)CC)n2c(C)nnc2S1	-29%	/	-7%	/	6.3µM*	/
CC1(C)CC(N=c2cc(-c3ccccc3)oc3ccc(Cl)cc23)CC(C)(C)N1	16µM*	i	3.5µM*	-3%	?	1%[11.3 µM]
O=C1N[C@@H](Cc2ccccc2)COC(=O)[C@@H](Cc2ccc(F)cc2)CC/C=C/C[C@H]1CC(=O)N(CCO)Cc1ccccc1	-17%	22µM*	?	-3%	?	?
Cc1ccc(NC(=O)CN2CCCC2c2cccs2)cc1S(=O)(=O)N1CCCCC1 (stereo not given)	-33%	i	4.5µM*	7%	?	?
SMILES	HepG2 tox	S2 tox	GLP1R inv ag	GLP1R ag	TGFb SMAD3 inh	ATXN2 expr inh
CC1(C)Cc2cccc(OCC(=O)N3CCN(c4cccc(Cl)c4)CC3)c2O1	-7%	?	?	5%	18%	-4%
CC(C)(C)n1ncc2c(=O)n(Cc3cccc(-c4ccccc4)c3)cnc21	-28%	/	/	/	?	/
COc1ccc(C(=O)N2CCC(c3nc4ccccc4s3)CC2)cc1Cl	-31%	?	-17%	/	8.9µM*	?
C/C=C/c1ccc(OCCCCN2CC(C)CC(C)C2)c(OC)c1 (stereo not given)	-43%	i	11µM*	-1%	-14%	-26%
O=C(NCCc1ccccc1)c1ccc(CS(=O)Cc2cccc(Cl)c2)o1 (stereo not given)	-7%	i	-18%	8%	-6%	1%
CCOc1ccccc1NC(=O)C1(S(=O)(=O)c2ccc(Cl)cc2)CC1	1%	i	7.1µM*	27%	-8%	-11%
O=C(Nc1ccc(Cl)c(C(F)(F)F)c1)NC1CC2CCCC(C1)N2C1CC1 (stereo not given)	-91%	i	3.2µM*	-10%	?	?
O=C(O)C(Cc1ccccc1)N1C(=O)/C(=C/c2ccccc2)SC1=S (stereo not given)	-23%	?	?	-6%	-11%	-6%
Cc1ccc(S[C@@H](CCN2CC[C@H](C(C)(C)C)CCC2=O)c2ccccc2)cc1	13µM*	?	10µM*	-4%	?	0%
O=C(NCC1Cc2cccc(-c3ccccn3)c2O1)c1cnn2cccnc12 (stereo not given)	/	i	/	/	/	/
O=c1[nH]c2ccccc2nc1NCc1ccccc1	0%	i	20%	?	7%	24%
CC(Oc1ccccc1)C(=O)N1CCN=C1SCc1ccccc1F (stereo not given)	-8%	i	4µM*	12%	2%	-9%
O=C(Cc1ccc(OCc2ccccn2)cc1)NO	-27%	/	/	/	-10%	/
O=C(Nc1ccc(OC(F)F)cc1)c1ncc(Cl)c(Cl)c1Cl	-43%	i	0%	8%	1%	/
CCOC(=O)c1cnc(-n2nc(C)cc2C)nc1Nc1ccc(C)cc1	4%	?	?	0%	2%	1%
CC(=O)n1cc(N(C(=O)CCl)c2ccc(C)cc2)c2ccccc21	5µM*	10µM*	4.5µM*	-1%	5.6µM*	8.9µM*
COc1ccc(OCc2cccc(C(=O)Nc3cc(C)on3)c2)cc1	-12%	i	?	-14%	?	2.2µM*
CCOC(=O)c1ccc(N2C(=O)c3[nH]nc(-c4ccc(OCC)cc4)c3C2c2cccs2)cc1 (stereo not given)	-20%	?	?	2%	?	?
NC(=O)c1ccsc1NC(=O)CSc1n[nH]c(N)n1	5%	i	6%	-1%	-21%	-12%
Cc1ccc(CCNS(=O)(=O)c2c(C)nc3sc(C)c(C)n3c2=O)cc1	-5%	/	7%	/	-1%	/
Cc1ccc(S(=O)(=O)N2C/C=C\CN(S(=O)(=O)c3ccccc3Br)CC2)cc1	-4%	?	10µM*	1%	-6%	-8%
CC1CCCC(C)N1CC(O)COC1CCC(C(C)(C)C)CC1 (stereo not given)	-50%	i	?	-4%	?	-19%
CCn1c(-c2ccccc2F)nc2cc(NC(C)=O)cc(C(=O)N3CCNC(=O)C3CC(=O)OC)c21 (stereo not given)	/	i	/	/	/	/
